In the library only some 2.3% were active in any assay of this set; here they are far more common.
CHT block = inhibitors of human choline transporter CHT. High affinity choline transporter 1 (Homo sapiens), Q9GZV3. CHT-expressing cells, membrane potential dye, choline response; hits give low values. B-score at 10 µM. actives 0.86% (n = 310,000). AID 488975, 2010;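 active = B-score over 3 SD under the library average, and starting fluorescence ratio not unusually high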;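 also: choline stimulus applied at its EC90 after an EC20 pre-addition; B-score computed on integrated fluorescence ratio after choline addition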
Target sequence (Q9GZV3 whole entry, looked up): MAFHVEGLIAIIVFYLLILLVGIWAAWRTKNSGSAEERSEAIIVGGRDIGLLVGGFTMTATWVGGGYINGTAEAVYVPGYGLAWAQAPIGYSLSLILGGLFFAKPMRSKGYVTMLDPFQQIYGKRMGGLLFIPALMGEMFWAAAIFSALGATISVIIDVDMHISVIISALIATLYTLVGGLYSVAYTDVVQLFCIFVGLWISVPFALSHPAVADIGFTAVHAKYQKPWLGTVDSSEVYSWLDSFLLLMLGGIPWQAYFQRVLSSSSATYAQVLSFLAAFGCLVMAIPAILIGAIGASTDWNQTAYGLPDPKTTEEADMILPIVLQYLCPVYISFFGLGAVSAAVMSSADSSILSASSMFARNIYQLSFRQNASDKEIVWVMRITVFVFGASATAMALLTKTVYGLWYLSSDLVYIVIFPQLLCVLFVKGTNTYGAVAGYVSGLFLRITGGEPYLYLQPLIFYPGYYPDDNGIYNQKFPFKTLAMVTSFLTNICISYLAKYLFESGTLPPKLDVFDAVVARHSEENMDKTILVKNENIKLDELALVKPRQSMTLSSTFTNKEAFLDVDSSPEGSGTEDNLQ
CHT allo act = CHT positive allosteric modulators, primary screen, cell-based, membrane potential dye, choline EC20; B-score at 10 µM; actives 0.49% (n = 310,000); CHT-expressing cells; hits give high values; LV-AA mutant CHT in HEK293 cells; High affinity choline transporter 1 (Homo sapiens), Q9GZV3;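 active = initial fluorescence not abnormally high and integrated response B-score, plate-corrected, over 3 SD above library mean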
ANO1 activ = TMEM16A chloride channel activators or potentiators, primary screen, cell-based, HTS. Anoctamin-1 (Mus musculus), Q8BHY3. AID 623877, 2012. actives 0.3% (n = 340,000). HEK293 TMEM16A/YFP-H148Q/I152L, iodide quench fluorescence; hits give low values. B-score at 10 µM;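 active = fluorescence-ratio B-score plate-corrected deviation score at least 3 library SD below zero, with starting fluorescence score within 5 deviations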;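 also: channel opened by trigger with iodide after compound preincubation; score built on the fluorescence ratio of max minus min over baseline; more negative score means more quench and so TMEM16A activation or potentiation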
TMEM16A inh = TMEM16A chloride channel inhibitors, primary screen, cell-based, HTS; normalized B-score (activity score, 25-100; higher = stronger inhibition) at 10 µM; actives 1.2% (n = 310,000); Anoctamin-1 (Mus musculus), Q8BHY3; HEK293 TMEM16A/YFP iodide influx fluorescence, ionomycin;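 active = ratio plate-corrected score three or more library SD toward inhibition, starting fluorescence score within five deviations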;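 also: score derived from kinetic fluorescence span divided by baseline fluorescence per well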
CHT inh conf = CHT inhibitors, confirmation, cell-based, membrane potential dye, duplicate; shares compounds with CHT block; CHT-expressing cells, choline membrane potential dye; LV-to-AA substituted CHT, HEK293 cells; CHT activity remaining % of control (hits give low values), % at 10 µM; actives 70% (n = 2,400); AID 493221, 2011;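 active = choline transporter activity left, mean of duplicates at 10 µM, below buffer-only control mean minus 3 SD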;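 also: depolarization triggered by choline at its EC90 following an EC20 pre-addition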
HEK293 CHT ctr = membrane potential effects in parental HEK293, counter-screen for CHT inhibitor project, cell-based, membrane potential dye; shares compounds with CHT block; membrane potential ratio readout (active if shifted either direction beyond buffer ±3SD; no single direction) at 10 µM; actives 4% (n = 2,400); choline response; active = decrease or increase beyond buffer ±3SD; AID 493222, 2011;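 also: parental cells lack the transporter so any hit is non-specific; ratio is peak minus trough fluorescence over baseline after EC90 choline challenge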
Hits are given with their value; . = inactive; / = no result shown.

SMILES	CHT block	CHT allo act	ANO1 activ	TMEM16A inh	CHT inh conf	HEK293 CHT ctr
O=C(CSc1nncs1)Nc1ccc(Cl)cc1C(F)(F)F	.	.	.	.	/	/
CC(=O)c1ccc(N2CCN(S(=O)(=O)c3ccc4c(c3)CC(C)N4C(=O)C3CC3)CC2)cc1 (centres undefined)	.	.	.	.	/	/
O=C(Nc1ccc(NS(=O)(=O)c2ccc([N+](=O)[O-])cc2)cc1)c1ccco1	.	.	.	.	/	/
C/C(=N\NC1=NCCN1)c1ccccc1	-6.5	.	.	.	32%	.
c1ccc(-c2ccccc2OCc2nnc3n2CCC3)cc1	-5.3	.	.	.	60%	.
CN(C)CCCn1c(=O)n(CCc2ccccc2)c(=O)c2c3c(sc21)CCCCC3	-7.8	.	.	.	31%	.
COc1ccccc1N1CC(C(=O)Nc2cc(C(F)(F)F)ccc2N2CCCC2)CC1=O (centres undefined)	.	.	.	.	/	/
CCOc1cc(CNc2ccc(Br)cc2)cc(Br)c1OCC(=O)NC(C)(C)C	.	.	.	.	/	/
C/C(=N\NS(=O)(=O)c1ccc(C)c([N+](=O)[O-])c1)c1cc2ccccc2o1	.	.	.	.	/	/
CC1=CC(C)(C)Nc2ccc(OS(=O)(=O)c3ccc(C)cc3)cc21	.	.	.	.	/	/
CC(=O)NC(Cc1cccc(F)c1)C(=O)NC1CCN(C(=O)c2cccc(C)c2)CC1 (centres undefined)	-7.8	.	.	.	.	.
CN(C)c1ccc(CN(C(=O)c2cccs2)C2CCS(=O)(=O)C2)cc1 (centres undefined)	.	.	.	.	/	/
Cc1c(N=Nc2c(-c3ccc([N+](=O)[O-])cc3)[nH]n(C(N)=S)c2=O)cccc1[N+](=O)[O-]	/	/	.	/	/	/
OCC1OC(n2cnc3c(NC4CCCCC4)ncnc32)C(O)C1O (centres undefined)	-5.5	.	.	.	41%	.
O=C(COC(=O)Cc1c(F)cccc1Cl)NC(=O)Nc1ccccc1F	/	/	.	/	/	/
CC(C)c1nc(SCC(=O)Nc2ccc([N+](=O)[O-])cc2Br)n[nH]1	-5.8	.	.	.	.	.
O=C1CC(c2ccco2)CC(O)=C1C=Nc1ccccc1-c1ccccc1 (centres undefined)	-5.6	.	.	.	.	.
Cc1ccc(C(=O)/C=C/C(=O)O)cc1	-5.8	.	.	.	26%	.
O=C(NCCn1cccn1)c1ccc(OC2CCN(C(=O)C3CC3)CC2)cc1	-11	.	.	.	.	.
CCc1ccc(-c2nc(SCC(=O)N(CC)C3CCS(=O)(=O)C3)n[nH]2)cc1 (centres undefined)	.	.	.	.	/	/
CC1CCCN(C(=O)Cn2nnc(-c3ccc(N(C)C)cc3)n2)C1 (centres undefined)	.	.	.	.	/	/
O=C(O)c1cc(S(=O)(=O)Nc2ccc(OCc3ccccc3)cc2)ccc1Br	.	.	.	.	/	/
Cc1nnc(Sc2nc3ccccc3o2)c2ccccc12	-5.9	.	.	.	27%	.
CCC(C)(C)NC(=O)C(c1ccccc1Cl)N(C(=O)CCC(=O)Nc1cc(C)on1)C(C)(C)C (centres undefined)	.	.	.	.	/	/
O=C1OCCC1Sc1nc2ccccc2n1-c1ccccc1 (centres undefined)	-5.8	.	.	.	.	.
SMILES	CHT block	CHT allo act	ANO1 activ	TMEM16A inh	CHT inh conf	HEK293 CHT ctr
O=C(CSc1nnc(-c2ccco2)n1Cc1ccco1)NCc1ccccc1	-5.12	.	.	.	.	.
CC(NC(=O)c1cc2c(cc1Cl)N1CCCCCC1=NS2(=O)=O)c1ccc(S(N)(=O)=O)cc1 (centres undefined)	.	.	.	.	/	/
COc1ccc2c(c1)c(C(=O)CNc1nc(C)cs1)c(C)n2C	-5	.	.	.	38%	2.7
COc1cccc(C2CC(=O)Nc3cc(OC)c(OC)cc32)c1 (centres undefined)	.	.	.	.	/	/
Cc1cccc(C)c1OCC(O)CNC(C)(C)C (centres undefined)	.	.	.	.	/	/
O=C(Nc1ccc(S(=O)(=O)NCC2CCCO2)cc1)c1ccccc1 (centres undefined)	.	.	.	.	/	/
Cn1nc(-c2ccccc2)c2nc3ccccc3nc21	-6.3	.	.	.	.	-9.9
CCOCCCNC(=O)/C(C#N)=C/c1ccc([N+](=O)[O-])o1	-7	.	.	.	58%	.
Cc1nn(CC2CC2)c(=O)n1-c1cccc(Cl)c1	-5.8	.	.	.	.	.
CCn1c(COc2ccc(Cl)cc2)nnc1SCc1nc2ccccc2[nH]1	.	.	.	.	/	/
Cc1occc1C(=O)NNC(=S)NC(=O)COc1ccc(Cl)cc1Cl	-9.4	.	-5	100	58%	.
COc1ccc(C2=NS(=O)(=O)N(C)C(C(=O)Nc3ccc4c(c3)OCO4)=C2)cc1	.	.	.	.	/	/
Cc1ccc(Nc2nc(N)c3ccccc3n2)cc1Cl	.	.	.	.	/	/
COc1ccc(C(=O)NCCc2ccc(C)cc2)cc1OC1CCN(C(C)=O)CC1	.	.	.	.	/	/
Cc1cc(=O)[nH]c(SCC(=O)Nc2ccc(F)cc2)c1C#N	-10	.	.	.	62%	.
O=C(O)CNS(=O)(=O)c1ccc2c(c1)C(=O)c1cc(S(=O)(=O)NCC(=O)O)ccc1-2	.	.	.	.	/	/
O=C(CCCSc1nnc(-c2cccs2)n1CC1CCCO1)c1ccccc1 (centres undefined)	-5.5	.	.	.	.	-8.6
CNS(=O)(=O)c1ccc(Cl)nc1	.	.	.	.	/	/
CC(NCc1ccc(F)cc1)C(=O)Nc1cc(S(=O)(=O)N2CCCCC2)ccc1Cl (centres undefined)	-5.8	.	.	.	50%	.
Cc1ccnc(SCCn2c(N3CCN(Cc4ccccc4)CC3)nc3c2c(=O)[nH]c(=O)n3C)n1	.	.	.	.	/	/
COc1ccc(CNC(=S)NC2CCCC2)cc1	-15	.	.	.	.	.
CC(=O)c1cc(CN2CCN(CCc3ccccc3)C(CCO)C2)cs1 (centres undefined)	.	.	.	.	/	/
O=C(O)CC(Cc1ccc(Cl)cc1)C(=O)Nc1cc(Cl)ccc1Cl (centres undefined)	-5.3	.	.	.	53%	.
COCCNc1c2c(nc3c(-c4ccccc4)c(C)nn13)CCCC2	-9	.	.	.	66%	.
Cc1cc(OCC(=O)NNC(=S)NCC2CCCO2)cc(C)c1Cl (centres undefined)	.	.	.	.	/	/
CCn1cc(/C=C(\NC(=O)c2ccccc2F)C(=O)NCCCn2ccnc2)c2ccccc21	-7.2	.	.	.	28%	.
C#CCNc1c(C)c(C)nc2ncnn12	-5	.	.	.	23%	.
Cc1ccc2nc(N/C(=N/S(=O)(=O)c3ccc(F)cc3F)c3ccccc3)sc2c1	.	.	.	.	/	/
COc1ccc(C2=NN(C(=O)CN3CCCCC3)C(c3ccc(C)cc3)C2)cc1 (centres undefined)	.	.	.	.	/	/
